Source: the supplement of paper PMC11732987, “Enantioselective OTUD7B fragment discovery through chemoproteomics screening and high-throughput optimisation” (Communications Chemistry, 2025)

Key:
Test in all cases: log2 ratio of Biotin-Ahx-Ub-VS probe labelling (fragment/DMSO); higher = less target engagement (more negative = stronger competition), active = hit call of the paper (q ≤ 0.05, log2 ratio ≤ -1)
Details in all cases: compound concentration: 200 uM; treatment time: 3 h
OTUD6B = target: T1, OTUD6B (UniProt Q8N6M0)
T1 sequence (whole entry): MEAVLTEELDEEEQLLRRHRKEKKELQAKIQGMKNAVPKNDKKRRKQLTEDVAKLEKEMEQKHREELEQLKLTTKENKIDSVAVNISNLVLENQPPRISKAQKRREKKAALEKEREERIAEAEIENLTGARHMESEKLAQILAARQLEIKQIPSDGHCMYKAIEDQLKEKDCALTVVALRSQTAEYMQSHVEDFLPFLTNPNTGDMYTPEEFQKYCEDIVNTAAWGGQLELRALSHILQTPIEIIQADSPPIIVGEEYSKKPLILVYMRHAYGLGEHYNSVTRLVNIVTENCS
How it was run: (§1)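 HEK293T lysate (495 µg per sample, in Tris/CHAPS/IGEPAL buffer with protease inhibitors) was exposed in triplicate for 3 h to fragment at 200 µM or to vehicle, then to Biotin-Ahx-Ub-VS at 0.5 µM final for 1 h. Labelled DUBs were enriched on NeutrAvidin, digested with LysC and trypsin, and analysed by diaPASEF LC-MS/MS. Spectronaut label-free quantities were normalised to the global median, and values are average log2 ratios of fragment over vehicle from an unpaired t-test. Only proteins with ≥2 unique peptides were used.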

OTUD7B = target: T2, OTUD7B (UniProt Q6GQQ9)
T2 sequence (whole entry): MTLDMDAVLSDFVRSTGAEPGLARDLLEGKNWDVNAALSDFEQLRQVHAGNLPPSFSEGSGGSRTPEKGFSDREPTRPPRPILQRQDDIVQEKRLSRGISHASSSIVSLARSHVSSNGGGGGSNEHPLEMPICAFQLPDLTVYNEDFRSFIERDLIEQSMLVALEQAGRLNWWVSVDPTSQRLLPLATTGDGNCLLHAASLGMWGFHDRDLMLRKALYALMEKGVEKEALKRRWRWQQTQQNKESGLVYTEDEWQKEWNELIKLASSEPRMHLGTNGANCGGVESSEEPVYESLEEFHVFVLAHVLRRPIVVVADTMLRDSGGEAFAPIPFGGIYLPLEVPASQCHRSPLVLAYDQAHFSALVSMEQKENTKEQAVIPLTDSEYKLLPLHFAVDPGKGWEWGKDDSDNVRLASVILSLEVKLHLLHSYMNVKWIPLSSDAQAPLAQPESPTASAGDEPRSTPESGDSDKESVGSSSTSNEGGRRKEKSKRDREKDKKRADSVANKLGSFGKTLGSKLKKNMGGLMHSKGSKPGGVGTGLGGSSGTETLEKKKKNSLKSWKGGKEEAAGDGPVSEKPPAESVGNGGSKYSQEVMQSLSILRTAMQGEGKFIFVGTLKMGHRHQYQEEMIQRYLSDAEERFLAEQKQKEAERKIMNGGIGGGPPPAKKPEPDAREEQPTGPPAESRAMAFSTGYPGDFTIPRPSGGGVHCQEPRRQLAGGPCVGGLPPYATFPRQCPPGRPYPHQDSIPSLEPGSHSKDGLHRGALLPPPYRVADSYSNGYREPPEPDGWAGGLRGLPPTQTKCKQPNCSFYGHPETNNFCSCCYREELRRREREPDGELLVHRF
How it was run: as §1

PRPF8 = PRPF8 (UniProt Q6P2Q9)
How it was run: as §1

PSMD7 = target: T3, PSMD7 (UniProt P51665)
T3 sequence (whole entry): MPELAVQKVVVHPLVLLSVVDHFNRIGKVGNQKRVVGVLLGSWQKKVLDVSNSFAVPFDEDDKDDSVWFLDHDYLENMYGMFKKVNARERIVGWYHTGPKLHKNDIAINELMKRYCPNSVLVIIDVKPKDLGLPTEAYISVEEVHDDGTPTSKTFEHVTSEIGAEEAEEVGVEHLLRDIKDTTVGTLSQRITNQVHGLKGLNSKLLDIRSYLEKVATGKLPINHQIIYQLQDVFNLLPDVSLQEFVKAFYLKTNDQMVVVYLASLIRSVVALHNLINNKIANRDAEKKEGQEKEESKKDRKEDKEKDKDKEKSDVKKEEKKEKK
How it was run: as §1

UCHL1 = UCHL1 (UniProt P09936)
Sequence of UCHL1 (P09936 whole entry, looked up): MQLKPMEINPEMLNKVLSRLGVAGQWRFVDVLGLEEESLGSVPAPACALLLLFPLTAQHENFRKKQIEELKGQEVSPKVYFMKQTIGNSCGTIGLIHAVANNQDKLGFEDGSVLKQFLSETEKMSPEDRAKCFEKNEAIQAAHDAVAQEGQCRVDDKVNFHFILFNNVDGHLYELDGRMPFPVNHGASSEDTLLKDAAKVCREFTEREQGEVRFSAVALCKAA
How it was run: as §1

UCHL3 = target: T4, UCHL3 (UniProt P15374)
T4 sequence (whole entry): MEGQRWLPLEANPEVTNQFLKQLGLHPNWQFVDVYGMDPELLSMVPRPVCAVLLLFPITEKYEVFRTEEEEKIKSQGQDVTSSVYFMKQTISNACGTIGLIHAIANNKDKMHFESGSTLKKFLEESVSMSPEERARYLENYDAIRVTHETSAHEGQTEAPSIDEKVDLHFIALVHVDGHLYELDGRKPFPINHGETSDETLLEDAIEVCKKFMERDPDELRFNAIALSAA
How it was run: as §1

UCHL5 = target: T5, UCHL5 (UniProt Q9Y5K5)
T5 sequence (whole entry): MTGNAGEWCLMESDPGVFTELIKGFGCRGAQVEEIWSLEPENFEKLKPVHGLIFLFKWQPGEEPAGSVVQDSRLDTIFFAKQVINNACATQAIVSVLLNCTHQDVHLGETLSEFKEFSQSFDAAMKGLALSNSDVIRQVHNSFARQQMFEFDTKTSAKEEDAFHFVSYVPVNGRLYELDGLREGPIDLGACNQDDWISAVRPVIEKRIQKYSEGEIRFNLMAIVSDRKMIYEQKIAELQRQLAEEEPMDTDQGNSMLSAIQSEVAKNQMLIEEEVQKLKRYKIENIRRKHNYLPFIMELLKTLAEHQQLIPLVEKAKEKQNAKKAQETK
How it was run: as §1

USP10 = USP10 (UniProt Q14694)
Sequence of USP10 (Q14694 whole entry): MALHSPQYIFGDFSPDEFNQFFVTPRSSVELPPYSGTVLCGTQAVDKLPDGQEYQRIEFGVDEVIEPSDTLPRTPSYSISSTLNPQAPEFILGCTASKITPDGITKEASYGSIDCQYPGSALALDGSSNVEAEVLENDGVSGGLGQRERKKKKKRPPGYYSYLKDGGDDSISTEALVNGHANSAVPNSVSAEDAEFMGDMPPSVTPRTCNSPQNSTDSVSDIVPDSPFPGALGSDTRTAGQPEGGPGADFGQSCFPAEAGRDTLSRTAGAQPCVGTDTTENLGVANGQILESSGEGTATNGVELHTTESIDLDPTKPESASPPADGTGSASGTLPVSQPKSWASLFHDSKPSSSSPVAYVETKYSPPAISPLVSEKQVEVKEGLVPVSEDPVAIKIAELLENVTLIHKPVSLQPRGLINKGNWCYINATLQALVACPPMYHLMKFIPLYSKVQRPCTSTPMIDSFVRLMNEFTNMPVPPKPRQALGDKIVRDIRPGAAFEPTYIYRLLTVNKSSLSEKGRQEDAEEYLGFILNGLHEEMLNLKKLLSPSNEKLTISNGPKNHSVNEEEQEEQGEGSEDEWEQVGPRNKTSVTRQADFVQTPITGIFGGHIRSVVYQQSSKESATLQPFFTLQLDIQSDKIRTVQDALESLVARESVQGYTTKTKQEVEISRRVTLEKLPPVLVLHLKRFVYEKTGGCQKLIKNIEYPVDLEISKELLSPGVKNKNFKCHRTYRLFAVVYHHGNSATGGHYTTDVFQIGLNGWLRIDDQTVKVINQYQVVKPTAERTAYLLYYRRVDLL
How it was run: as §1

USP15 = target: T6, USP15 (UniProt Q9Y4E8)
T6 sequence (whole entry): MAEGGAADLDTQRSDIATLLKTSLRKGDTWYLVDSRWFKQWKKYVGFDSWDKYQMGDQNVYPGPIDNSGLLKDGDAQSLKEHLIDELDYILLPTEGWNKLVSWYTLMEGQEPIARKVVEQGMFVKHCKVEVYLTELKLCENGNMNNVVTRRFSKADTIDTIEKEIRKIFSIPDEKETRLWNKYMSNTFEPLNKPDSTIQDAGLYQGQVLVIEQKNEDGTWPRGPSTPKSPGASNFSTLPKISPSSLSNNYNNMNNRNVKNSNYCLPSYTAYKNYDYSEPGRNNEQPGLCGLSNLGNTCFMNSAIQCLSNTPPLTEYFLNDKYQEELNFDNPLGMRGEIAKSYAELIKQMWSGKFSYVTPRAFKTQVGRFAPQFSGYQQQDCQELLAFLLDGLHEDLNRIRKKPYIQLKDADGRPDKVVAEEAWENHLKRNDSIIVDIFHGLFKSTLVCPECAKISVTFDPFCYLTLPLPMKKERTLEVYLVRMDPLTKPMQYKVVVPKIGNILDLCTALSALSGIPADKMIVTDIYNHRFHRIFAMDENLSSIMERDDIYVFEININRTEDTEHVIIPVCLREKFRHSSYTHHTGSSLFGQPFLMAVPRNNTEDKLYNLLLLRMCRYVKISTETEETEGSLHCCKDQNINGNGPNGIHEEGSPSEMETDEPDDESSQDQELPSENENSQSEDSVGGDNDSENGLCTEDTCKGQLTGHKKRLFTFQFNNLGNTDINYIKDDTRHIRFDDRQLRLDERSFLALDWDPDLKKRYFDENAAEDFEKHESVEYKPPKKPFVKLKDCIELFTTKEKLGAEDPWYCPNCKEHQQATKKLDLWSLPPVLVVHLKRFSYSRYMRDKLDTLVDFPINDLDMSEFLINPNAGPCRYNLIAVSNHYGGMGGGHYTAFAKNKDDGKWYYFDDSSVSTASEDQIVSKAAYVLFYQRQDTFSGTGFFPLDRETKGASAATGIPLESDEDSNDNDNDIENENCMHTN
How it was run: as §1

USP16 = USP16 (UniProt Q9Y5T5)
Sequence of USP16 (Q9Y5T5 whole entry, looked up): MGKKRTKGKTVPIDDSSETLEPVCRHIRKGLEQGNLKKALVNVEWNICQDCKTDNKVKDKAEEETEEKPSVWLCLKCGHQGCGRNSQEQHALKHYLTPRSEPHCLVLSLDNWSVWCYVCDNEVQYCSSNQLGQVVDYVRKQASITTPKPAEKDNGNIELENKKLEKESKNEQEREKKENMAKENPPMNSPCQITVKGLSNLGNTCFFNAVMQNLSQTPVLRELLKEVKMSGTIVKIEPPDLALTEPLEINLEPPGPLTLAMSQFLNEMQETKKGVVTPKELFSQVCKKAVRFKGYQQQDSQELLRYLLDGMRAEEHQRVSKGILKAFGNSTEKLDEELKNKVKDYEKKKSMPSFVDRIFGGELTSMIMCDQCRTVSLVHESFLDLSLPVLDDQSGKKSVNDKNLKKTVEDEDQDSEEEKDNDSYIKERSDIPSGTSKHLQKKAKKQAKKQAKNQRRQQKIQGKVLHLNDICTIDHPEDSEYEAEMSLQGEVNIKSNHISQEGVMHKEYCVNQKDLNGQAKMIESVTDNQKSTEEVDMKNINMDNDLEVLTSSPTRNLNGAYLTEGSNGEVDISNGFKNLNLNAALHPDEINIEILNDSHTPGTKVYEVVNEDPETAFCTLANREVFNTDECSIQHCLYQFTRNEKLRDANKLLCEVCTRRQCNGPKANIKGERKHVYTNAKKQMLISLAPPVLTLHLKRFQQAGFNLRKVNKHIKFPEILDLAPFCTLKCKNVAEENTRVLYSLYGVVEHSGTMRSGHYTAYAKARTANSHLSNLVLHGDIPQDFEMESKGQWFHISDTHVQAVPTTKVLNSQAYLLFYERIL
How it was run: as §1

Measured: log2 ratio of Biotin-Ahx-Ub-VS probe labelling

CNC(=O)C1CCN(C(=O)CCl)CC1
inactive: OTUD6B -0.163 | OTUD7B -0.121 | PRPF8 -0.218 | PSMD7 0.12 | UCHL1 -0.544 | UCHL3 0.53 | UCHL5 -0.0712 | USP10 -0.383 | USP15 -0.0196 | USP16 0.31
